# Tau fluor counter: Counterscreen qHTS for Inhibitors of Tau Fibril Formation, Fluorescence Polarization; tau K18 P301L Alexa594 fluorescence, heparin fibrillization; Potency, µM (series often up to 57.7 µM), without a hit: at the top dose activity change, negative = decrease; hit rate 0.93% among 280,000; AID 1463, 2008; note: nearly all actives have a fitted effect of over 55% in size
#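 Human K18 P301L tau (15 uM unlabeled plus 0.24 uM Alexa 594-labeled, final) in 100 mM sodium acetate pH 7 was mixed with compound and 20 uM heparin and incubated 6 hr at 37 C.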
# VDR inhibitor: Inhibitors of the vitamin D receptor (VDR): qHTS | Vitamin D3 receptor (Homo sapiens), P11473 | VDR-SRC2-3 peptide fluorescence polarization, 2 h | Potency, µM, for inactives: max response, negative = inhibition, actives largely listed as inhibitors | hit rate 0.93% among 400,000
# Target sequence (P11473 whole entry, looked up): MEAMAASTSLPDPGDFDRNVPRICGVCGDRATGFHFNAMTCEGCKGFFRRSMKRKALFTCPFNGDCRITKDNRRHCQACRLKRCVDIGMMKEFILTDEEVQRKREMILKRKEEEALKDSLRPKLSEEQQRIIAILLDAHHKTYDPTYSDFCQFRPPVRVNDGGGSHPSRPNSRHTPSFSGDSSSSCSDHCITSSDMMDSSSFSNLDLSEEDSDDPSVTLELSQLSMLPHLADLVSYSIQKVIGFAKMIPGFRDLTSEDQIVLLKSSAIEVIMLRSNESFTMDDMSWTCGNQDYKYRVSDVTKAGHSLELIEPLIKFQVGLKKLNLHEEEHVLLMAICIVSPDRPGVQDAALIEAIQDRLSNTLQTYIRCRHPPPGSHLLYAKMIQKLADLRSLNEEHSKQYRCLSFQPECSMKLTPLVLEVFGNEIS
#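 Fluorescence polarization assay of small-molecule disruption of VDR binding to coregulator peptide SRC2-3. Compounds and controls pin-transferred, then read after 2 h incubation at ambient room temperature.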
# Tau FP inhib: qHTS for Inhibitors of Tau Fibril Formation, Fluorescence Polarization. Microtubule-associated protein tau (Homo sapiens), P10636. K18 P301L tau heparin fibrillization, Alexa594 FP, 6 h. Potency, µM (top dose mostly 57.7 µM), for the others: top-dose activity, negative = inhibition, most hits filed as inhibitors. hit rate 0.39% among 280,000; note: nearly all actives have a fitted effect of over 55% in size
# Target sequence (P10636 561-689 P618L limits assumed): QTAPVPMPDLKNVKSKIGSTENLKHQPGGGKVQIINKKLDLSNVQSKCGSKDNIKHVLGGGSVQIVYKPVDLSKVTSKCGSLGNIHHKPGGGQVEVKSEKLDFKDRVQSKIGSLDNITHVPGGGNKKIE
#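 Read-out: fluorescence polarization of Alexa 594-labeled tau (0.24 uM), 555 nm excitation, 632 nm emission. Mixtures held 15 uM unlabeled K18 P301L, compound and 20 uM heparin, pH 7 acetate buffer, incubated 6 hr at 37 C.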
# Tau ThT inhib: qHTS for Inhibitors of Tau Fibril Formation, Thioflavin T Binding. Potency, µM (titrated, usually from 57.4 µM), for the others: at the highest dose activity, negative = inhibition, hits mostly inhibitors. Microtubule-associated protein tau (Homo sapiens), P10636. hit rate 2.1% among 270,000. recombinant tau K18 P301L, heparin-induced fibrillization, ThT fluorescence; note: nearly all actives have a fitted effect of over 55% in size
#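 Fibril formation assay: tau K18 P301L at 15 uM with trace Alexa 594 label, heparin inducer 20 uM, pH 7 sodium acetate buffer, 37 C for 6 hr; endpoint ThT signal.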
# PLK1 PBD block: qHTS for Inhibitors of PLK1-PDB (polo-like kinase 1 - polo-box domain): Primary Screen. hit rate 2.8% among 360,000. Plk1 PBD binding of FITC phosphopeptide, fluorescence polarization. Potency, µM, for the others: max response, negative = inhibition, usual class: inhibitors. Serine/threonine-protein kinase PLK1 (Homo sapiens), P53350; note: series mostly up to about 57 µM; nearly all actives have a fitted effect of over 65% in size
# Sfp inh: qHTS Assay for Inhibitors of Bacillus subtilis Sfp phosphopantetheinyl transferase (PPTase); 4'-phosphopantetheinyl transferase ffp (Bacillus subtilis), Q9F4F7; hit rate 3.5% among 310,000; Potency, µM, inactives show largest response in the series, negative = inhibition, hits mostly inhibitors; Biochemical Sfp PPTase activity, qHTS;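 note: the enzyme is Sfp with the accession as filed and its product quenches rhodamine fluorescence; 0% = enzyme reaction without inhibitor and -100% = no enzyme wells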
#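 With Hepes-Na pH 7.6 buffer containing 10 mM MgCl2, Sfp (15 nM) modified BHQ-2-YbbR (12.5 uM) using rhodamine-CoA (5 uM). Two reads 30 minutes apart at 525/598 nm yielded each well's rate.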
# Starred values were filed as active, the others as inactive; u = inconclusive; x = no result given; ! = a repeat was not active; [ ] = dose if it differs, or a comment. Compounds with a hit are over-represented: about 6% of the library has one in this group of screens. Calls come from the whole dose curve; as a rule, active = well fitted curve in the direction sought with a large enough effect; inconclusive = small, poorly fitted or top-dose-only effect, or another doubt; inactive = no such curve, though single readings can be large; an effect the other way counts as inactive or inconclusive. Unless noted, % is set by controls: 0 for no effect and ±100 for the full control effect; potency is the fitted concentration of half-maximal effect.
SMILES,Tau fluor counter,VDR inhibitor,Tau FP inhib,Tau ThT inhib,PLK1 PBD block,Sfp inh
Cc1cc(C2=NNC(=NC3CC3)SC2)c(C)n1-c1ccccc1F,0.6%,u,-3.2%,8.1%,26.7µM*,44.7µM*
CN(C)/C=N/c1nc2nccc(-c3ccc(F)cc3)n2n1,2.3%,-5.9%,-6.5%,-0.5%,-14.8%,-3.8%
O=C(O)CCNC(=O)/C(=C\c1ccco1)NC(=O)c1ccco1,x,11.9%,x,x,-8.8%,79.4µM*
COc1ccc(/C=C/C(=O)OCC(=O)Nc2ccc(N3CCOCC3)cc2)cc1,-10.7%,-10.1%,7.0%,u,-16.2%,-9.8%
C[C@H](CO)N1C[C@H](C)[C@@H](CN(C)C(=O)CN2CCOCC2)Oc2ncc(-c3cncnc3)cc2C1=O,x,x,x,x,-6.4%,x
CO/N=C/c1c(C(=O)OC)nn(-c2ccccc2)c1Cl,-11.2%,u,-6.4%,-10.3%,3.77µM*,15.4%
Cc1nn(-c2ccccc2)c(N2CCCC2)c1/C=C1\N=C(c2ccc(OC(C)C)cc2)OC1=O,-21.3%,-9.4%,9.6%,10µM*,-17.0%,-10.0%
O=C(O)c1ccccc1/C=N/N1CCN(C2c3ccccc3-c3ccccc32)CC1,-4.1%,u,-6.7%,-9.9%,-12.9%,7.7%
Cc1cc(NC(=O)CSc2nc3c([nH]c4ccccc43)c(=O)n2-c2ccccc2)no1,-15.5%,-5.3%,u,11.2%,x,x
Clc1ccccc1/C=N/c1cc(-c2ccccc2)nn1-c1ccccc1,2.3%,u,-4.6%,9.9%,16.8µM*,-12.7%
CCOC(=O)c1c(C)[nH]c(C)c1S(=O)(=O)N1CCCC(C(=O)NCc2ccc(N(C)C)cc2)C1 (stereo not drawn),-14.2%,0.4%,u,-0.3%,x,x
O=C1c2ccc([N+](=O)[O-])cc2NC(c2ccco2)N1/N=C/c1ccco1 (stereo not drawn),u,-16.6%,10.0%,12.6µM*,-6.3%,u
COc1ccccc1/C=C/C=c1\sc2nc(=O)c(Cc3ccccc3)nn2c1=O,u,u,u,x,u,56.2µM*
CN(Cc1ccco1)c1ncnc2ccc(-c3ccc4c(c3)OCO4)cc12,-14.8%,39.8µM*!,-6.8%,-16.4%,x,44.7µM*
CCOc1ccc(NC(=O)CN(C)C(=O)C2CCN(C(=O)c3ccc(Cl)cc3)CC2)cc1OCC,x,19.0%,x,x,-16.6%,x
COC(=O)N/N=C/c1cn(CC(C)COc2ccccc2)c2ccccc12 (stereo not drawn),14.1µM*[quencher],-3.7%,u,u,-4.5%,-0.4%
COCCCn1c(SCC(=O)Nc2ccccc2OC)nc2c(sc3ccccc32)c1=O,-28.3%,10.5%,0.1%,u,x,x
CC(C)(C)C1CCc2c(sc(NC(=O)C3CC=CCC3C(=O)O)c2C#N)C1 (stereo not drawn),6.6%,u,14.6%,-11.5%,21.2µM*,9.6%
COc1cccc(NC(=S)N(CCc2c(C)[nH]c3ccccc23)Cc2cccs2)c1,8.91µM*[quencher],1.3%,12.3%,-15.2%,-0.6%,3.4%
COc1ccc(CNC(=O)c2cnc3sc(N4CCCCCC4)nn3c2=O)cc1,5.1%,18.4%,7.7%,5.6%,x,x
Cc1cccnc1NC(=O)CCC(=O)c1cccs1,x,-6.0%,x,x,-14.3%,x
O=C(CSc1nc(-c2ccccc2)[nH]c1-c1ccccc1)Nc1ccc2c(c1)OCO2,7.08µM*[quencher],9.4%,2.2%,u,x,x
COc1cc(/C=C/C(=O)c2ccc(NS(=O)(=O)c3ccc(C)cc3)cc2)cc(OC)c1O,14.1µM*[quencher],-5.0%,14.9%,11.2µM*,10.5%,-8.1%
Cc1noc(C)c1-c1nc(NCc2ccccc2)c2ccccc2n1,x,35.5µM*,x,x,x,-13.0%
CCOC(=O)c1ccc(NC(=O)c2cc3ccccc3o2)cc1,u,1.4%,-3.2%,-10.6%,-1.6%,79.4µM*
SMILES,Tau fluor counter,VDR inhibitor,Tau FP inhib,Tau ThT inhib,PLK1 PBD block,Sfp inh
Cc1nc(Nc2ccc(Cl)cc2)cc(-c2ccccc2)n1,12.6µM*[quencher],10.2%,28.2µM*,21.1%,x,x
N#C/C(=C/c1ccc(N2CCCC2)c([N+](=O)[O-])c1)c1nc2ccccc2[nH]1,u,15.6%,-12.5%,2.51µM*,-0.4%,-10.4%
CCC(=O)N[C@H]1C=C[C@H](CC(=O)OC)O[C@@H]1CO,x,x,x,x,-9.5%,x
CN(N)c1nc2ccccc2nc1C(F)(F)F,1.5%,-24.6%,3.0%,-6.4%,21.2µM*,6.1%
CN(C)c1ccc(-c2nc3ccccc3n2C)cc1,-21.1%,0.1%,-3.9%,u,26.7µM*,u
Cc1ccc(S(=O)(=O)N2[C@H](c3cccc(Cl)c3)CC(=O)[C@@H]3CN(S(=O)(=O)c4ccccc4C)[C@H](c4ccc(Cl)cc4)C[C@@H]32)cc1,x,x,x,x,-6.5%,x
OC(CNCCc1ccc(C(F)(F)F)cc1)COC(c1ccccc1)c1ccccc1 (stereo not drawn),x,5.5%,x,x,-13.2%,56.2µM*
Cc1ccc(-c2nc3ccccc3[nH]2)s1,-5.4%,2.6%,-8.2%,-9.8%,-16.7%,50.1µM*
COc1ccc(NC(=O)C(c2ccc(C#N)cc2)n2c(=O)c(-c3cc4ccccc4[nH]3)nc3ccccc32)cc1 (stereo not drawn),x,x,x,x,0.3%,x
Nc1nc(SCC(=O)c2ccc([N+](=O)[O-])cc2)n[nH]1,-3.3%,u,1.7%,-2.4%,u,31.6µM*
O=C(O)c1ccc(N/N=C/c2ccc(-c3ccccc3)cc2)cc1,15.8µM*[quencher],-15.3%,11.0%,8.91µM*,26.7µM*,-12.9%
Cc1cccc(-c2cc3nc4c(c(N5CCC6(CC5)OCCO6)n3n2)CCCC4)c1,x,1.6%,x,x,-7.1%,x
Cc1sc2nc(SCC(=O)NCc3ccco3)n(C)c(=O)c2c1C,-3.8%,-9.5%,1.1%,-5.4%,-3.0%,9.6%
CCS(=O)(=O)c1oc(-c2ccc(F)cc2)nc1S(=O)(=O)c1ccc(Br)cc1,10.6%,u,u,-2.3%,x,x
CC(C)(C)c1cc[n+](-c2[nH]c(=O)sc2/C=N/NC([S-])=Nc2ccccc2)cc1,-22.4%,u,-21.7%,u,u,35.5µM*
CCCCN(C)c1c(C)nc2ccc(C(=O)Nc3ccc(OC)c(OC)c3)cn12,x,x,x,x,-11.3%,x
Cc1ccc(C(C)NC(=O)c2cccnc2)cc1 (stereo not drawn),x,1.7%,x,x,-7.3%,x
O=C(CCN1C(=O)/C(=C/c2cccc(Br)c2)SC1=S)NNC(=O)c1cccnc1,-15.6%,-1.0%,-4.6%,-13.6%,-8.1%,1.4%
